In article PMC7862700, “An all-to-all approach to the identification of sequence-specific readers for epigenetic DNA modifications on cytosine”:

What follows are sequences tested against T1, ETV3 (Homo sapiens, UniProt P41162-2 1-143) (assay: DAPPL (digital affinity profiling via proximity ligation, sequencing); 10 mM Tris-HCl pH 7.5, 50 mM NaCl, 1 mM DTT, 4% glycerol, room temperature, 30 min; GST-TFs on glutathione beads, 16-mer random dsDNA library, 0.1% formaldehyde crosslink after washing; high values mean tight binding). Conditions: protein: recombinant; tags: N-terminal GST; dsDNA, one strand shown.
T1 sequence: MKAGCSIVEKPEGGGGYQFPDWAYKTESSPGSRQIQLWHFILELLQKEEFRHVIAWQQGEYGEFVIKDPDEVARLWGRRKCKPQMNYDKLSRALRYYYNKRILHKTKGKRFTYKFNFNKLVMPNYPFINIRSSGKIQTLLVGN
Procedure, shortened: (§1)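 Human transcription factors were made in yeast as GST fusions, captured on glutathione beads and barcoded with DNA. With a tag-only sample included, the pool was incubated with 200 nmole of a random double-stranded 16-mer DNA library in Tris/NaCl/DTT/glycerol buffer at room temperature for 30 min, then crosslinked with 0.1% formaldehyde after washing, ligated by proximity, amplified and sequenced. For binding signal, each hexamer's read frequency for a factor is divided by its frequency for the tag-only sample.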
With CTTCGA the binding signal was 1.16 fold enrichment (6-mer frequency, TF over GST control). With CTCGCA the binding signal was 1.34 fold enrichment (6-mer frequency, TF over GST control). With TTTTAC the binding signal was 1.45 fold enrichment (6-mer frequency, TF over GST control). In the case of TCCCAT, the binding signal is reported as 1.32 fold enrichment (6-mer frequency, TF over GST control). AAAAAT was tested, and the binding signal was 1.29 fold enrichment (6-mer frequency, TF over GST control). With TTATCG the binding signal was 1.22 fold enrichment (6-mer frequency, TF over GST control). In the case of AATTAA, the binding signal is reported as 1.25 fold enrichment (6-mer frequency, TF over GST control). For AACATT, the binding signal was 1.32 fold enrichment (6-mer frequency, TF over GST control). CTAGCA was tested, and the binding signal was 1.18 fold enrichment (6-mer frequency, TF over GST control). In the case of TCTCGA, the binding signal is reported as 1.4 fold enrichment (6-mer frequency, TF over GST control). With AAAACG the binding signal was 1.15 fold enrichment (6-mer frequency, TF over GST control). For AAACAT, the binding signal was 1.48 fold enrichment (6-mer frequency, TF over GST control). For TTCGCT, the binding signal was 1.23 fold enrichment (6-mer frequency, TF over GST control). GCTAAA was tested, and the binding signal was 1.13 fold enrichment (6-mer frequency, TF over GST control). With GCTTTA the binding signal was 1.13 fold enrichment (6-mer frequency, TF over GST control). For TTCCTT, the binding signal was 2.13 fold enrichment (6-mer frequency, TF over GST control). CTCGAC was tested, and the binding signal was 1.45 fold enrichment (6-mer frequency, TF over GST control). In the case of TTCACT, the binding signal is reported as 1.3 fold enrichment (6-mer frequency, TF over GST control). With TACTCA the binding signal was 1.14 fold enrichment (6-mer frequency, TF over GST control). With AATACC the binding signal was 1.17 fold enrichment (6-mer frequency, TF over GST control). With TTCTGA the binding signal was 1.37 fold enrichment (6-mer frequency, TF over GST control). ATTCAC was tested, and the binding signal was 1.23 fold enrichment (6-mer frequency, TF over GST control). For TCTAAA, the binding signal was 1.28 fold enrichment (6-mer frequency, TF over GST control). In the case of TATCAT, the binding signal is reported as 1.21 fold enrichment (6-mer frequency, TF over GST control). For TGGCAT, the binding signal was 1.23 fold enrichment (6-mer frequency, TF over GST control). In the case of ATCTTA, the binding signal is reported as 1.04 fold enrichment (6-mer frequency, TF over GST control). With TCTAAG the binding signal was 1.24 fold enrichment (6-mer frequency, TF over GST control). With ATTGGT the binding signal was 1.24 fold enrichment (6-mer frequency, TF over GST control). For GATGAC, the binding signal was 1.56 fold enrichment (6-mer frequency, TF over GST control). In the case of CTTTGT, the binding signal is reported as 1.32 fold enrichment (6-mer frequency, TF over GST control). In the case of CCTTTA, the binding signal is reported as 1.33 fold enrichment (6-mer frequency, TF over GST control). For TCGACT, the binding signal was 1.4 fold enrichment (6-mer frequency, TF over GST control). With TATTAT the binding signal was 1.27 fold enrichment (6-mer frequency, TF over GST control). With GATGTA the binding signal was 1.39 fold enrichment (6-mer frequency, TF over GST control). In the case of GCTCCC, the binding signal is reported as 1.21 fold enrichment (6-mer frequency, TF over GST control). CGACTC was tested, and the binding signal was 1.29 fold enrichment (6-mer frequency, TF over GST control). With ATTGCA the binding signal was 1.09 fold enrichment (6-mer frequency, TF over GST control). CTTCCC was tested, and the binding signal was 2.3 fold enrichment (6-mer frequency, TF over GST control). For CAATAA, the binding signal was 1.14 fold enrichment (6-mer frequency, TF over GST control). With ACTAAC the binding signal was 1.24 fold enrichment (6-mer frequency, TF over GST control).

Each sequence was assayed against ETV6 (Homo sapiens, UniProt P41212 1-452) in the same assay as above. Conditions: protein: recombinant; tags: N-terminal GST; dsDNA, one strand shown.
Sequence of ETV6 (P41212 whole entry): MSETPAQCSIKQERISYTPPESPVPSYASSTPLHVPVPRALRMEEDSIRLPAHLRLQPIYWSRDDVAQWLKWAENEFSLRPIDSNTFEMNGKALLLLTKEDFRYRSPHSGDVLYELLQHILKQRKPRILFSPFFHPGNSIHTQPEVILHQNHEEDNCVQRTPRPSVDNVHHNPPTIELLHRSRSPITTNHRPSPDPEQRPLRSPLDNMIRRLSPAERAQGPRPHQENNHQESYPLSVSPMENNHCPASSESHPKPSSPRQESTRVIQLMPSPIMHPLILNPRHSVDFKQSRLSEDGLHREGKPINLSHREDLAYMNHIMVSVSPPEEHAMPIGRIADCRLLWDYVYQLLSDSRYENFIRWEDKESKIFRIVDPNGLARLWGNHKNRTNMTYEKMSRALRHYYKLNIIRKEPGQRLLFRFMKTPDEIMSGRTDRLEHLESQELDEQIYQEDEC
Procedure, shortened: as §1
With CTTCGA the binding signal was 1.43 fold enrichment (6-mer frequency, TF over GST control). In the case of CTCGCA, the binding signal is reported as 1.19 fold enrichment (6-mer frequency, TF over GST control). For TTTTAC, the binding signal was 1.33 fold enrichment (6-mer frequency, TF over GST control). For TCCCAT, the binding signal was 1.37 fold enrichment (6-mer frequency, TF over GST control). AAAAAT was tested, and the binding signal was 1.35 fold enrichment (6-mer frequency, TF over GST control). In the case of TTATCG, the binding signal is reported as 1.27 fold enrichment (6-mer frequency, TF over GST control). For AATTAA, the binding signal was 1.32 fold enrichment (6-mer frequency, TF over GST control). In the case of AACATT, the binding signal is reported as 1.39 fold enrichment (6-mer frequency, TF over GST control). In the case of CTAGCA, the binding signal is reported as 1.18 fold enrichment (6-mer frequency, TF over GST control). In the case of TCTCGA, the binding signal is reported as 1.47 fold enrichment (6-mer frequency, TF over GST control). With AAAACG the binding signal was 1.25 fold enrichment (6-mer frequency, TF over GST control). For AAACAT, the binding signal was 1.52 fold enrichment (6-mer frequency, TF over GST control). TTCGCT was tested, and the binding signal was 1.23 fold enrichment (6-mer frequency, TF over GST control). In the case of GCTAAA, the binding signal is reported as 1.08 fold enrichment (6-mer frequency, TF over GST control). GCTTTA was tested, and the binding signal was 1.1 fold enrichment (6-mer frequency, TF over GST control). In the case of TTCCTT, the binding signal is reported as 2.1 fold enrichment (6-mer frequency, TF over GST control). CTCGAC was tested, and the binding signal was 1.63 fold enrichment (6-mer frequency, TF over GST control). In the case of TTCACT, the binding signal is reported as 1.23 fold enrichment (6-mer frequency, TF over GST control). For TACTCA, the binding signal was 1.22 fold enrichment (6-mer frequency, TF over GST control). AATACC was tested, and the binding signal was 1.16 fold enrichment (6-mer frequency, TF over GST control). TTCTGA was tested, and the binding signal was 1.3 fold enrichment (6-mer frequency, TF over GST control). With ATTCAC the binding signal was 1.17 fold enrichment (6-mer frequency, TF over GST control). For TCTAAA, the binding signal was 1.12 fold enrichment (6-mer frequency, TF over GST control). TATCAT was tested, and the binding signal was 1.05 fold enrichment (6-mer frequency, TF over GST control). In the case of TGGCAT, the binding signal is reported as 1.25 fold enrichment (6-mer frequency, TF over GST control). For ATCTTA, the binding signal was 1.14 fold enrichment (6-mer frequency, TF over GST control). For TCTAAG, the binding signal was 1.17 fold enrichment (6-mer frequency, TF over GST control). ATTGGT was tested, and the binding signal was 1.13 fold enrichment (6-mer frequency, TF over GST control). With GATGAC the binding signal was 1.43 fold enrichment (6-mer frequency, TF over GST control). CTTTGT was tested, and the binding signal was 1.31 fold enrichment (6-mer frequency, TF over GST control). With CCTTTA the binding signal was 1.41 fold enrichment (6-mer frequency, TF over GST control). With TCGACT the binding signal was 1.35 fold enrichment (6-mer frequency, TF over GST control). TATTAT was tested, and the binding signal was 1.3 fold enrichment (6-mer frequency, TF over GST control). In the case of GATGTA, the binding signal is reported as 1.35 fold enrichment (6-mer frequency, TF over GST control). GCTCCC was tested, and the binding signal was 1.25 fold enrichment (6-mer frequency, TF over GST control). For CGACTC, the binding signal was 1.38 fold enrichment (6-mer frequency, TF over GST control). For ATTGCA, the binding signal was 1.21 fold enrichment (6-mer frequency, TF over GST control). For CTTCCC, the binding signal was 2.54 fold enrichment (6-mer frequency, TF over GST control). In the case of CAATAA, the binding signal is reported as 1.12 fold enrichment (6-mer frequency, TF over GST control). ACTAAC was tested, and the binding signal was 1.22 fold enrichment (6-mer frequency, TF over GST control).
